From PubChem BioAssay AID1159580 (chemical genetic matrix, 2015)
Several values for one entry are separate records, joined by “and”; a condition that tells them apart may be missing. Equal entries are not always repeated. The whole screen tested about 5,500 compounds, of which about 2,000 (36%) were called active. Inconclusive results (about 18%) are left out. Cut-off read from the data, not from the text of the source: active = normalized growth mostly below about 0.91 (no sharp cut-off); inconclusive = no clear call, values can overlap the other calls; inactive = mostly above about 0.92. This is one part of the list.

Test: chemical genetic growth profiling, strain panel (AID 1159580);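 note: tested at 20 µM; growth read once vehicle control cultures reached saturation at 30 °C; 1 = growth at the plate median or of vehicle wells; lower values mean less growth of the strain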
Conditions: S. cerevisiae deletion strains, growth OD

Measured: normalized growth

COc1cc([C@@H]2c3cc4c(cc3[C@H](OC(C)=O)[C@H]3COC(=O)[C@@H]23)OCO4)cc(OC)c1OC
inactive: locus YAL021C, strain ccr4, hits give low values 1.01 | locus YAL026C, strain drs2, hits give low values 0.991 | locus YAL030W, strain snc1, hits give low values 1.01 | locus YBL061C, strain skt5, hits give low values 1.01 | locus YBR009C, strain hhf1, hits give low values 0.996 | locus YBR021W, strain FUR4, hits give low values 1.01 | locus YBR023C, strain chs3, hits give low values 1.01 | locus YBR171W, strain sec66, hits give low values 1 | locus YBR229C, strain ROT2, hits give low values 1.01 | locus YBR231C, strain swc5, hits give low values 1.01 | locus YBR279W, strain paf1, hits give low values 1 | locus YCL011C, strain gbp2, hits give low values 1 | locus YCL016C, strain dcc1, hits give low values 1 | locus YCL029C, strain bik1, hits give low values 1.01 | locus YCL069W, strain vba3, hits give low values 1 | locus YCR088W, strain abp1, hits give low values 0.982 | locus YDL005C, strain med2, hits give low values 1 | locus YDL035C, strain GPR1, hits give low values 1.02 | locus YDL040C, strain nat1, hits give low values 1 | locus YDL074C, strain BRE1, hits give low values 1.02 | locus YDL101C, strain DUN1, hits give low values 1.01 | locus YDL185W, strain tfp1, hits give low values 1.03 | locus YDL192W, strain arf1, hits give low values 1.04 | locus YDR001C, strain nth1, hits give low values 0.99 | locus YDR069C, strain doa4, hits give low values 1.01 | locus YDR101C, strain arx1, hits give low values 1.01 | locus YDR137W, strain rgp1, hits give low values 1.03 | locus YDR150W, strain NUM1, hits give low values 1.01 | locus YDR159W, strain sac3, hits give low values 1.01 | locus YDR162C, strain NBP2, hits give low values 1.01 | locus YDR195W, strain ref2 0.972 | locus YDR297W, strain sur2, hits give low values 1.01 | locus YDR318W, strain mcm21, hits give low values 1.02 | locus YDR334W, strain swr1, hits give low values 0.969 | locus YDR335W, strain msn5, hits give low values 1.01 | locus YDR388W, hits give low values 1.02 | locus YDR392W, strain spt3, hits give low values 0.998 | locus YDR502C, strain sam2, hits give low values 1.01 | locus YEL003W, strain gim4, hits give low values 0.998 | locus YEL037C, strain rad23, hits give low values 0.985 | locus YEL061C, strain CIN8 (second series), hits give low values 0.98 | locus YEL061C, strain CIN8, hits give low values 1.01 | locus YER015W, strain faa2, hits give low values 1.01 | locus YER016W, strain bim1, hits give low values 1.01 | locus YER110C, hits give low values 1.02 | locus YER111C, strain swi4, hits give low values 1.01 | locus YER155C, strain BEM2 (second series), hits give low values 1.01 | locus YER155C, strain BEM2, hits give low values 0.998 | locus YER167W, strain BCK2, hits give low values 1.02 | locus YFR010W, strain ubp6, hits give low values 0.98 | locus YGL078C, strain dbp3, hits give low values 1.03 | locus YGL086W, strain mad1, hits give low values 1.01 | locus YGL167C, strain pmr1, hits give low values 1 | locus YGL173C, strain kem1, hits give low values 1.01 | locus YGL227W, strain vid30, hits give low values 0.994 | locus YGL240W, strain doc1, hits give low values 1.01 | locus YGL248W, strain PDE1, hits give low values 1.01 | locus YGL253W, strain hxk2, hits give low values 1 | locus YGR078C, strain PAC10, hits give low values 1.02 | locus YGR135W, strain pre9, hits give low values 1.03 | locus YGR252W, strain gcn5, hits give low values 1.01 | locus YHR013C, strain ard1, hits give low values 1.01 | locus YHR027C, strain rpn1, hits give low values 0.993 | locus YHR030C, strain SLT2, hits give low values 1.01 and 0.979 | locus YHR079C, strain IRE1 (second series), hits give low values 1.03 | locus YHR079C, strain IRE1, hits give low values 0.985 | locus YHR094C, strain hxt1, hits give low values 1.03 | locus YHR129C, strain ARP1, hits give low values 1.01 | locus YHR142W, strain chs7, hits give low values 0.995 | locus YHR200W, strain rpn10, hits give low values 1.04 | locus YIL066C, strain RNR3, hits give low values 1.02 | locus YIL073C, strain SPO22, hits give low values 1.07 | locus YIL125W, strain kgd1, hits give low values 1.01 | locus YIR030C, strain dcg1, hits give low values 1.01 | locus YJL092W, strain hpr5, hits give low values 0.986 | locus YJL095W, strain BCK1 (second series), hits give low values 0.999 | locus YJL095W, strain BCK1, hits give low values 1.01 and 1.04 | locus YJL115W, strain asf1, hits give low values 0.993 | locus YJL129C, strain trk1, hits give low values 1.01 | locus YJL134W, strain LCB3, hits give low values 1.01 | locus YJL154C, strain vps35, hits give low values 0.978 | locus YJL164C, strain tpk1, hits give low values 1.01 | locus YJL166W, strain qcr8, hits give low values 1.02 | locus YJL168C, strain set2, hits give low values 1.02 | locus YJL187C, strain SWE1 (second series), hits give low values 1.02 | locus YJR043C, strain POL32, hits give low values 1.01 | locus YJR066W, strain TOR1, hits give low values 0.931 | locus YKL009W, strain mrt4, hits give low values 0.999 | locus YKL068W, hits give low values 1.01 | locus YKL085W, strain MDH1 (second series), hits give low values 1 | locus YKL085W, strain MDH1, hits give low values 1 | locus YKL160W, strain elf1, hits give low values 1.01 | locus YKL190W, strain CNB1, hits give low values 1.01 | locus YKR001C, strain vps1, hits give low values 1.03 | locus YKR026C, strain gcn3, hits give low values 0.997 | locus YKR091W, strain srl3, hits give low values 1 | locus YLL001W, strain dnm1, hits give low values 0.991 | locus YLL026W, hits give low values 1.01 | locus YLL041C, strain sdh2, hits give low values 0.997 | locus YLR027C, strain aat2, hits give low values 1 | locus YLR039C, strain RIC1, hits give low values 1.01 | locus YLR058C, strain SHM2, hits give low values 1.01 | locus YLR102C, strain apc9, hits give low values 1.03 | locus YLR113W, strain HOG1, hits give low values 1.08 | locus YLR221C, strain rsa3, hits give low values 1.01 | locus YLR258W, strain gsy2, hits give low values 1.01 | locus YLR262C, strain YPT6 (second series), hits give low values 0.956 | locus YLR262C, strain YPT6, hits give low values 1.07 | locus YLR268W, strain sec22, hits give low values 1.01 | locus YLR320W, strain mms22, hits give low values 1.01 | locus YLR330W, strain CHS5, hits give low values 1.01 | locus YLR342W, strain FKS1 (second series), hits give low values 1.02 | locus YLR342W, strain FKS1, hits give low values 1 | locus YLR357W, strain rsc2, hits give low values 0.973 | locus YLR370C, strain arc18, hits give low values 1.02 | locus YLR371W, strain rom2, hits give low values 1.02 | locus YLR384C, strain iki3, hits give low values 0.994 | locus YLR418C, strain cdc73, hits give low values 1.03 | locus YML016C, strain PPZ1, hits give low values 1.01 | locus YML032C, strain rad52, hits give low values 1.02 | locus YML120C, strain ndi1, hits give low values 1.01 | locus YML124C, strain tub3, hits give low values 1.02 | locus YMR058W, strain fet3, hits give low values 1 | locus YMR078C, strain ctf18, hits give low values 1.05 | locus YMR125W, strain sto1, hits give low values 0.986 | locus YMR129W, hits give low values 1 | locus YMR205C, strain PFK2, hits give low values 0.995 | locus YMR223W, strain ubp8, hits give low values 1.03 | locus YMR231W, strain pep5, hits give low values 1 | locus YMR263W, strain SAP30, hits give low values 1.01 | locus YMR307W, strain GAS1, hits give low values 1.04 | locus YNL067W, strain RPL9B, hits give low values 1.02 | locus YNL071W, strain lat1, hits give low values 0.991 | locus YNL183C, strain NPR1, hits give low values 0.972 | locus YNL209W, strain ssb2, hits give low values 0.989 | locus YNL233W, strain BNI4, hits give low values 1.01 | locus YNL248C, strain rpa49, hits give low values 0.961 | locus YNL250W, strain rad50, hits give low values 1.03 | locus YNL271C, strain bni1, hits give low values 1.02 | locus YNL298W, strain CLA4, hits give low values 1.02 | locus YNL307C, strain MCK1, hits give low values 1.02 | locus YNL322C, strain KRE1 (second series), hits give low values 1 | locus YNL322C, strain KRE1, hits give low values 1.01 | locus YNR049C, strain mso1, hits give low values 0.993 | locus YNR052C, strain pop2, hits give low values 1.03 | locus YOL006C, strain TOP1, hits give low values 1.07 | locus YOL012C, strain htz1 0.847 | locus YOL147C, strain pex11, hits give low values 1.01 | locus YOR001W, strain rrp6, hits give low values 0.987 | locus YOR061W, strain CKA2, hits give low values 1.01 | locus YOR069W, strain VPS5, hits give low values 1.01 | locus YOR070C, strain gyp1, hits give low values 1.01 | locus YOR080W, strain dia2, hits give low values 1 | locus YOR083W, strain WHI5, hits give low values 1.01 | locus YOR106W, strain vam3, hits give low values 1 | locus YOR136W, strain idh2, hits give low values 1.02 | locus YOR144C, strain elg1, hits give low values 1.01 | locus YOR184W, strain ser1, hits give low values 1.03 | locus YOR231W, strain MKK1, hits give low values 0.986 | locus YOR265W, strain rbl2, hits give low values 1 | locus YOR270C, strain vph1, hits give low values 0.847 | locus YOR290C, strain snf2, hits give low values 1.01 | locus YOR316C, strain cot1, hits give low values 1.01 | locus YPL051W, strain arl3, hits give low values 1.03 | locus YPL078C, strain atp4, hits give low values 0.978 | locus YPL106C, strain sse1, hits give low values 1.01 | locus YPL240C, strain hsp82, hits give low values 0.993 | locus YPL241C, strain CIN2, hits give low values 1.02 | locus YPL256C, strain CLN2, hits give low values 1 | locus YPR119W, strain clb2, hits give low values 1.04 | locus YPR141C, strain kar3, hits give low values 1.03 | locus YPR163C, strain tif3, hits give low values 1.03 | locus YPR167C, strain met16, hits give low values 1.01 | strain wtn01, hits give low values 1.03
